# Data reported in the supplement of paper PMC8728848.
# The entries come from a sample that favours the strongest signals as a whole.
# Columns and labels:
# Assay in all cases: glycan array binding signal (z-score within array); higher = stronger binding
# Details in all cases: glycan notation: IUPAC condensed, linker removed
# [1] = biological target: Gal3S(b1-4)[Fuc(a1-3)]GlcNAc
# How it was run: (§1)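 Glycan array data were curated from 3228 arrays in the Consortium for Functional Glycomics database and kept only where the protein sequence was available. Glycan names were converted to IUPAC-condensed notation, and columns mapping to the same glycan were averaged. The binding signal is a within-array Z-score, averaged across arrays of the same protein sequence at different concentrations or buffers and across linkers. Negative Z-scores can be read as non-binding.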
# [2] = biological target: Gal3S6S(b1-4)GlcNAc6S
# How it was run: as §1
# [3] = biological target: Gal6S(b1-3)GlcNAc6S
# How it was run: as §1
# [4] = biological target: Gal6S(b1-4)GlcNAc6S
# How it was run: as §1
# [5] = biological target: GalNAc(a1-3)Fuc(a1-2)Gal(b1-4)GlcNAc(b1-3)[GalNAc(a1-3)Fuc(a1-2)Gal(b1-4)GlcNAc(b1-6)]GalNAc
# How it was run: as §1
# [6] = biological target: GalNAc(b1-3)Gal(a1-4)Gal(b1-4)GlcNAc
# How it was run: as §1
# [7] = biological target: GalNAc(b1-4)Gal(b1-4)Glc
# How it was run: as §1
# [8] = biological target: GalNAc(b1-4)GlcNAc(b1-3)GalNAc(b1-4)GlcNAc
# How it was run: as §1
# [9] = biological target: GalNAc(b1-4)GlcNAc6S
# How it was run: as §1
# [10] = biological target: GalNAc6S(b1-4)GlcNAc
# How it was run: as §1
# [11] = biological target: GlcA3S(b1-3)Gal(b1-4)GlcNAc(b1-3)Gal(b1-4)Glc
# How it was run: as §1
# [12] = biological target: GlcNAc(b1-2)[GlcNAc(b1-4)]Man(a1-3)[GlcNAc(b1-4)][GlcNAc(b1-2)Man(a1-6)]Man(b1-4)GlcNAc(b1-4)GlcNAc
# How it was run: as §1
# [13] = biological target: GlcNAc(b1-3)Gal(b1-4)GlcNAc(b1-3)Gal(b1-4)GlcNAc(b1-2)[GlcNAc(b1-3)Gal(b1-4)GlcNAc(b1-3)Gal(b1-4)GlcNAc(b1-6)]Man(a1-6)[GlcNAc(b1-3)Gal(b1-4)GlcNAc(b1-3)Gal(b1-4)GlcNAc(b1-2)Man(a1-3)]Man(b1-4)GlcNAc(b1-4)[Fuc(a1-6)]GlcNAc
# How it was run: as §1
# [14] = biological target: GlcNAc(b1-3)Gal(b1-4)GlcNAc(b1-3)Gal(b1-4)GlcNAc(b1-3)Gal(b1-4)GlcNAc(b1-2)[GlcNAc(b1-3)Gal(b1-4)GlcNAc(b1-3)Gal(b1-4)GlcNAc(b1-3)Gal(b1-4)GlcNAc(b1-6)]Man(a1-6)[GlcNAc(b1-3)Gal(b1-4)GlcNAc(b1-3)Gal(b1-4)GlcNAc(b1-3)Gal(b1-4)GlcNAc(b1-2)Man(a1-3)]Man(b1-4)GlcNAc(b1-4)[Fuc(a1-6)]GlcNAc
# How it was run: as §1
# [15] = biological target: GlcNAc(b1-3)Gal(b1-4)GlcNAc(b1-3)Gal(b1-4)GlcNAc(b1-3)Gal(b1-4)GlcNAc(b1-3)Gal(b1-4)GlcNAc(b1-2)Man(a1-3)[GlcNAc(b1-3)Gal(b1-4)GlcNAc(b1-3)Gal(b1-4)GlcNAc(b1-3)Gal(b1-4)GlcNAc(b1-3)Gal(b1-4)GlcNAc(b1-2)Man(a1-6)]Man(b1-4)GlcNAc(b1-4)[Fuc(a1-6)]GlcNAc
# How it was run: as §1
# [16] = biological target: GlcNAc(b1-4)GlcNAc(b1-4)GlcNAc
# How it was run: as §1
# [17] = biological target: Man(a1-6)Man
# How it was run: as §1
# [18] = biological target: Neu5Ac(a2-3)Gal(b1-3)GalNAc
# How it was run: as §1
# [19] = biological target: Neu5Ac(a2-3)Gal(b1-3)GlcNAc(b1-3)Gal(b1-3)GlcNAc
# How it was run: as §1
# [20] = biological target: Neu5Ac(a2-3)Gal(b1-3)[Fuc(a1-4)]GlcNAc
# How it was run: as §1
# [21] = biological target: Neu5Ac(a2-3)Gal(b1-4)GlcNAc(b1-2)[Neu5Ac(a2-3)Gal(b1-4)GlcNAc(b1-6)]Man(a1-6)[Neu5Ac(a2-3)Gal(b1-4)GlcNAc(b1-2)Man(a1-3)][GlcNAc(b1-4)]Man(b1-4)GlcNAc(b1-4)GlcNAc
# How it was run: as §1
# [22] = biological target: Neu5Ac(a2-3)Gal(b1-4)[Fuc(a1-3)]GlcNAc(b1-3)Gal
# How it was run: as §1
# [23] = biological target: Neu5Ac(a2-3)Gal(b1-4)[Fuc(a1-3)]GlcNAc6S
# How it was run: as §1
# [24] = biological target: Neu5Ac(a2-3)Gal6S(b1-4)[Fuc(a1-3)]GlcNAc
# How it was run: as §1
# [25] = biological target: Neu5Ac(a2-6)Gal(b1-4)GlcNAc(b1-2)Man(a1-3)[GlcNAc(b1-2)Man(b1-4)GlcNAc(b1-2)Man(a1-6)]Man(b1-4)GlcNAc(b1-4)GlcNAc
# How it was run: as §1
# [26] = biological target: Neu5Ac(a2-6)Gal(b1-4)GlcNAc(b1-2)Man(a1-3)[Man(a1-6)]Man(b1-4)GlcNAc(b1-4)GlcNAc
# How it was run: as §1
# [27] = biological target: Neu5Ac(a2-6)Gal(b1-4)GlcNAc(b1-3)Gal(b1-4)[Fuc(a1-3)]GlcNAc(b1-3)Gal(b1-4)[Fuc(a1-3)]GlcNAc
# How it was run: as §1
# [28] = biological target: Neu5Ac(a2-6)Gal(b1-4)GlcNAc6S
# How it was run: as §1
# [29] = biological target: Neu5Ac(a2-8)Neu5Ac(a2-3)Gal(b1-4)GlcNAc
# How it was run: as §1
binder,measurement,setting,value
KISKRILTGKK [NK11 (Sus scrofa)],glycan array binding signal (z-score),[1],2.52
same,glycan array binding signal (z-score),[2],1.05
same,glycan array binding signal (z-score),[3],3.65
same,glycan array binding signal (z-score),[4],2.58
same,glycan array binding signal (z-score),[5],-0.542
same,glycan array binding signal (z-score),[6],0.262
same,glycan array binding signal (z-score),[7],-0.229
same,glycan array binding signal (z-score),[8],-0.419
same,glycan array binding signal (z-score),[9],2.55
same,glycan array binding signal (z-score),[10],0.009
same,glycan array binding signal (z-score),[11],-1.34
same,glycan array binding signal (z-score),[12],-0.207
same,glycan array binding signal (z-score),[13],2.97
same,glycan array binding signal (z-score),[14],2.73
same,glycan array binding signal (z-score),[15],0.231
same,glycan array binding signal (z-score),[16],-0.597
same,glycan array binding signal (z-score),[17],-0.205
same,glycan array binding signal (z-score),[18],0.104
same,glycan array binding signal (z-score),[19],-0.342
same,glycan array binding signal (z-score),[20],-0.073
same,glycan array binding signal (z-score),[21],0.405
same,glycan array binding signal (z-score),[22],0.515
same,glycan array binding signal (z-score),[23],3.52
same,glycan array binding signal (z-score),[24],-0.648
same,glycan array binding signal (z-score),[25],2.33
same,glycan array binding signal (z-score),[26],1.52
same,glycan array binding signal (z-score),[27],-0.044
same,glycan array binding signal (z-score),[28],0.729
same,glycan array binding signal (z-score),[29],-1.78
